Sampled rows, rich in hits. Any-hit rate of the full collection: about 4.8%.
hgDAF-12 ag: agonists of H. glycines DAF-12 nuclear receptor; AID 687014; activation, % at 6.8 µM; hit rate 1.8% among 370,000; HEK293 GAL4-hgDAF12 UAS-luciferase reporter, agonist luminescence; normalized to butyrate control;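 active means activation above a cutoff set at the mean of all screened compounds plus 3 SD, cut at about 10% in these data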;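 further: 0% = DMSO wells and 100% = sodium butyrate wells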
SMARCA2 activ: SMARCA2 function activation, primary screen; MG213 cells, MMTV-luciferase reporter, dexamethasone, overnight; activation, % at 9.1 µM; hit rate 1% among 370,000; AID 652017; in the data active means activation above about 7.8%;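 further: 0% = vehicle wells and 100% = reference activator wells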
ssDAF-12 act: S. stercoralis DAF-12 activation, primary screen; HEK293 ssDAF-12/GRIP1 lit1-tk-luc reporter, luminescence; % of 3 µM dafachronic acid response; activation, % at 6.8 µM; hit rate 1% among 370,000; AID 652126;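 active means activation above the mean over all tested compounds plus 3 SD, cut at about 0.9% in these data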;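 further: 0% = DMSO-only wells and 100% = 3 µM delta7-dafachronic acid wells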
hcDAF-12 act: activators of H. contortus DAF-12 nuclear receptor | HEK293 hcDAF-12 lit1-tk-luc reporter, luminescence; 0% DMSO, 100% Δ7-dafachronic acid | activation, % at 6.8 µM | hit rate 1.4% among 370,000;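 active means activation above the mean of all tested compounds plus 3 SD, cut at about 5.5% in these data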;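 further: 100% = response to 3 µM Δ7-dafachronic acid high control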
DAX1 inh-1: DAX1 (NR0B1) inhibition, primary screen. HEK293T StAR-luciferase reporter, SF-1/DAX-1 repression relief. AID 652010. inhibition, % at 6.8 µM. hit rate 1.1% among 370,000;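 active means inhibition above the mean over all tested compounds plus 3 SD, cut at about 3.6% in these data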;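 further: 0% = DAX-1 cells with DMSO and 100% = cells lacking DAX-1 with DMSO; higher inhibition means more luminescence from relief of DAX-1 repression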
DAX1 inh-2: NR0B1 (DAX1) inhibition | inhibition, % at 6.75 µM | hit rate 0.99% among 340,000 | P51843 | HEK293 Gal4-DAX1 luciferase reporter, luminescence;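 active means inhibition above the mean over all tested compounds plus 3 SD, cut at about 4.2% in these data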;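 further: 0% = DAX1-transfected cells with DMSO and 100% = empty-vector control cells with DMSO; inhibition shows as a rise in luminescence from relieved DAX1 repression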
Target sequence (P51843 207-470 limits assumed): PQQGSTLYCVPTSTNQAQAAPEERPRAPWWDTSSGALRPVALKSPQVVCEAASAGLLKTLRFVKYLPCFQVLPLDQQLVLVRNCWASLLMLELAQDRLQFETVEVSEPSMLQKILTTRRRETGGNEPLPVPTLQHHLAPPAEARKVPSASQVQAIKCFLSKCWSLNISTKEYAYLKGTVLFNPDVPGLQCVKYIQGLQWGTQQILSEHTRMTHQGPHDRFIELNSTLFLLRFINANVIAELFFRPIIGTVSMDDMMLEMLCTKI
Starred values were filed as active, the others as inactive; · = not tested or not shown; ! = not confirmed by another sample.

SMILES | hgDAF-12 ag | SMARCA2 activ | ssDAF-12 act | hcDAF-12 act | DAX1 inh-1 | DAX1 inh-2
COC(=O)c1ccccc1NC(=O)CSc1ccccc1 | 2 | -2 | -1 | 1 | 0 | -1
Cc1ccc2nc(SCC3CCCCO3)[nH]c2c1 (configuration not stated) | 12* | 2 | 0 | 5 | 3 | -2
COC(=O)[C@]12CCCCC=C1N(Cc1cccc3ccccc13)C(=O)[C@H](CC(=O)NCc1ccc(OC)c(OC)c1)C2 | -16 | -6 | -3 | -6 | -8 | ·
CCS(=O)(=O)C1=NSC2=NC(=O)/C(=C\c3ccc(OC(=O)c4ccco4)cc3)C(=N)N21 | 4 | 1 | -1 | 0 | 0 | 0
Cc1ccccc1-c1nnc(Cc2ccccc2)o1 | 12* | 2 | -1 | 1 | 2 | 1
COc1ccc(S(=O)(=O)NCC2CCCN(Cc3cccc(C(C)=O)c3)C2)cc1 (configuration not stated) | 0 | -3 | -2 | 0 | -2 | 0
Cc1ccc(OCC(=O)Nc2ccc(F)cc2)c([N+](=O)[O-])n1 | 10 | 4 | 0 | 5 | 3 | 7.0*
Cc1nn(-c2ccccc2)c2sc(C(=O)NNC(=O)COc3ccccc3)cc12 | 1 | -1 | 1.6* | 2 | 1 | 1
CNS(=O)(=O)c1cn(CC(=O)NCc2cccc(OC)c2)cc1S(=O)(=O)NC | -1 | -2 | 0 | 5.8* | 0 | 1
COc1ccc(OC)c(NC(=O)CSc2nncc(=O)n2N)c1 | -1 | -2 | 0.9* | -1 | 1 | 0
CC(=NN(Cc1ccccc1)c1ccccc1)c1ccccc1 | 2 | -2 | -1 | 1 | 0 | 4.5*
Cc1ccccc1NC(=S)NCCc1ccccc1 | -1 | 1 | -1 | 0 | 0 | 0
Clc1cccc(Cc2c(-c3cccc(Br)c3)nc3c4ccccc4ccn23)c1 | 3 | -2 | 0 | 6.1* | 1 | ·
c1ccc2c(c1)Cn1nc(Cc3nc4c(s3)CCCC4)nc1-2 | 6 | 3 | -1 | 5.7* | 0 | 4.4*
COc1c(C)cc(Br)cc1C(=O)NC(=S)Nc1ccc(Cl)c(C(=O)O)c1 | -2 | -2 | -1 | 0 | 0 | 1
CCCC1CCC(c2nc(-c3cccnc3)no2)CC1 (configuration not stated) | 0 | -2 | -1 | 0 | 1 | 4.7*
CC1(C)CC(=O)C(N=Nc2cccc([N+](=O)[O-])c2)=C(O)C1 | 0 | 1 | 0 | 1 | 0 | 6.1*
COc1ccc(-c2csc(NC(=O)C3=COCCO3)n2)c(OC)c1 | 5 | 5 | 0 | 0 | 3.9* | 0
COc1cc(NC(=O)c2ccc(N)nc2)cc(C(=O)Nc2cccc(C(F)(F)F)c2)c1 | 1 | 7.9*! | -1 | 0 | -1 | 1
N/C(=N\N=C\c1ccc(Br)o1)c1nonc1N | 13* | 7 | 0 | 3 | 1 | 6.1*
COc1ccc(-n2cc(-c3ccccc3)[nH]c2=S)cc1 | 7 | 7 | 0 | 1 | 0 | 1
CN(C)c1ccc(C(=S)N2CCN(C(=S)Nc3cccc4ccccc34)CC2)cc1 | 1 | -3 | 0 | 0 | 0 | 0
CN(C(=O)c1ccncc1)c1nnc(-c2cccnc2)s1 | 2 | 0 | 0 | 2 | 1 | 0
Cc1cc(C)cc(C(=O)NCC(=O)NCc2ccc(S(N)(=O)=O)cc2)c1 | 1 | -2 | -2 | -1 | 0 | 0
COC(=O)c1ccc(-c2ccc(F)cc2)nc1C | 12* | 5 | 0 | 2 | 1 | 2
SMILES | hgDAF-12 ag | SMARCA2 activ | ssDAF-12 act | hcDAF-12 act | DAX1 inh-1 | DAX1 inh-2
Cc1ccc(-c2nnn3c2nc(NCCc2ccc(S(N)(=O)=O)cc2)c2ccccc23)cc1 | 4 | -2 | 0 | 5.7* | 0 | 0
COc1ccc(N2CCN(C(c3ccccc3)c3nnnn3C(C)(C)C)CC2)cc1 (configuration not stated) | -2 | -2 | -1 | -2 | -1 | ·
O=C(CSCC(=O)N1CCCCC1)OCC(=O)c1c[nH]c2ccccc12 | 1 | 1 | 1.3* | 3 | 0 | -1
CC1CC(C)CN(CCCNC(=O)c2ccc3nc(N4CCCCC4)sc3c2)C1 (configuration not stated) | 3 | 5 | -1 | 4 | 2 | 0
c1cnc2c(c1)ncc1cscc12 | 3 | 0 | -1 | -1 | 0 | 1
Cc1cc(C)n(-c2nnc(C)n2/N=C/c2ccc(O)cc2)n1 | 2 | -2 | -1 | 0 | 0 | 3
COc1cccc(NC(=O)c2ccc3nc(C)sc3c2)c1 | 8 | 2 | 0 | 5.8* | 1 | 5.5*
O=C(N/C(=C\c1ccc(Br)cc1)c1nc2ccccc2[nH]1)c1ccco1 | 1 | -2 | -1 | 1 | 0 | 2
COc1ccc(-c2n[nH]c(C)c2-c2ccc(Cl)cc2)c(O)c1 | -2 | -1 | -1 | -3 | -1 | 0
CCOc1ccccc1N1C(=O)CC(Sc2ccccc2N)C1=O (configuration not stated) | 0 | 2 | -1 | 0 | 0 | 1
COCCCNc1nc2c(c(=O)[nH]c(=O)n2C)n1CCCc1ccccc1 | 1 | 7.9* | -1 | -1 | -1 | 0
CCN1CCN(c2ncnc3c2cnn3-c2ccc(Cl)cc2)CC1 | 12* | 8 | 0 | 1 | 2 | 2
Cc1ccc(SCCNC(=O)c2ccccc2F)cc1 | 1 | 3 | -2 | 0 | 0 | -1
Cc1cc(OCCN2CCOCC2)ccc1[N+](=O)[O-] | 4 | 3 | 0 | 5 | 2 | 0
CC1(C)OC(=O)C(=CNC(=O)c2c(F)cccc2F)C(=O)O1 | 0 | 2 | -1 | -1 | 0 | 0
O=C(Nc1nccs1)c1cc(Cl)nc2ccccc12 | 2 | 0 | 0 | 2 | 0 | 2
CCc1nc2ccc(C(=O)NCC3CCCCC3)cn2c1N(CCC(C)C)CCN(C)C | -1 | -1 | -1 | -2 | 0 | ·
CCc1ccccc1NC(=O)C1CCN(C(=O)c2cccs2)CC1 | 1 | -3 | -2 | 3 | 0 | 4.4*
CCc1ccccc1NC(=O)c1cc(-c2cccc(O)c2)on1 | 11* | -3 | -1 | -2 | 1 | 2
O=C(CCCc1nc2ccccc2s1)NC(c1ccccc1)c1ccccc1 | 0 | 7.9* | -1 | -1 | 0 | -1
O=C(O)c1ccc(NN=Cc2cc(=O)[nH]c(=O)[nH]2)cc1 | 4 | 1 | -1 | -1 | -1 | -1
COc1ccc(/C=N/NC(=O)CNC(=O)c2ccncc2)cc1OC | 0 | 1 | -1 | -2 | 0 | 0
O=C(NC1CC1)C1=C[C@@H](c2c[nH]c3ccccc23)C[C@@H](OCc2ccc(CO)cc2)O1 | 11* | 0 | -1 | 2 | 0 | 1
